Some structures have more than one record in an assay (separate samples or runs), and their calls can disagree. Calls of active or inactive are those of the source. How the source made its calls: active means hit-call score of the fitted dose curve at least 0.9, where 1 is the maximum; inactive means score below 0.9.

What is called AC50 is the concentration at which the activity in the assay is half-maximal.

Nuclear respiratory factor 1 (Homo sapiens), sequence (Q16656 whole entry, looked up, the tested form may be a part): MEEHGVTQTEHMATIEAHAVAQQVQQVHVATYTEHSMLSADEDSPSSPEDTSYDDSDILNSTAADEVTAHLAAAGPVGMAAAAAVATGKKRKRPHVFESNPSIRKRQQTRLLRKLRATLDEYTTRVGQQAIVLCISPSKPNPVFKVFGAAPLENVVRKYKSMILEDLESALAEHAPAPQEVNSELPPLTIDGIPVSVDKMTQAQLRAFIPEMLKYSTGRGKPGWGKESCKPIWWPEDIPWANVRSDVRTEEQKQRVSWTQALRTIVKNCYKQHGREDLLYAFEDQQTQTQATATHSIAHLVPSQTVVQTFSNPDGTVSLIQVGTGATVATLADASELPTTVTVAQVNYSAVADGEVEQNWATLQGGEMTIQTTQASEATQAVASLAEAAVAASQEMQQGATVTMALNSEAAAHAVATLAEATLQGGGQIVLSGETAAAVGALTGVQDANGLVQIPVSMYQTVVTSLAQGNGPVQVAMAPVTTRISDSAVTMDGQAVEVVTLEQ

The target in this test is Nuclear respiratory factor 1 (Homo sapiens) (UniProt Q16656). Put plainly: ATG_NRF1_CIS: Attagene CIS-FACTORIAL HepG2 Assay for human Nuclear Respiratory Factor 1 (NRF1) Orphan Gene (AID 2282987). The conditions noted are these: HepG2 NRF1 cis-element reporter, Attagene multiplex; actives raise or lower the signal. The method, boiled down:
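Fluorescence intensity of labelled reporter cDNA fragments, resolved by capillary electrophoresis, served as readout for NRF1 cis-element activity. Transiently transfected HepG2 cells were dosed for 24 hours; activity in either direction was fitted against DMSO negative control.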
`CC1CNCC(C)O1` (stereo not drawn): the outcome was inactive.
On to `CCOC(=O)CN[C@@H](C(=O)N1CC[C@H]1C(=O)NCc1ccc(/C(N)=N/O)cc1)C1CCCCC1`, for which the compound was classed as inactive.
Same read-out and setting: next, `CCCCCCc1ccc(N)cc1`: “inactive”.
On to `O=C1c2ccc(O)c(O)c2C(=O)c2c(O)ccc(O)c21`, for which the outcome was inactive.
`CC1=NN(c2ccccc2)C(=O)C1`: the compound was classed as inactive.
On to `FC(F)(F)C(F)(F)C(F)(F)C(F)(F)I`, for which the compound was called inactive.
Regarding `Cc1[nH]nc2c1N=C(c1ccccc1Cl)c1cc([N+](=O)[O-])ccc1N2`, the concentration at half-maximal activity (AC50) was 1.16 µM (active).
Take `Nc1ccn([C@@H]2O[C@H](CO)[C@@H](O)C2O)c(=O)n1` (stereo partly drawn): the result was inactive.
Consider `CN(C)c1ccc(C(=C2C=CC(=[N+](C)C)C=C2)c2ccccc2)cc1`, for which the result was inactive.
Same read-out and setting: next, `CCCCCCCCCCCCCCCCCC[N+](C)(C)Cc1ccccc1`: “inactive”; `CCCCN(C)C`: “inactive”.
Turning to `CCC(=O)C=Cc1ccc(OC)cc1`, the compound was called inactive.
`O=P(O)(O)CCC(F)(F)C(F)(F)C(F)(F)C(F)(F)C(F)(F)C(F)(F)C(F)(F)C(F)(F)F`: the call was inactive.
`CC(C)CCOCCC(C)C`: the result was inactive.
The same measure, in the same setting: next, `CC(C)(C)C1CCCCC1O` (stereo not drawn): “inactive”.
As for `O=S(=O)(O)c1ccccc1`, the compound was called inactive.
In the case of `O=C(O)CN(CCCN(CC(=O)O)CC(=O)O)CC(=O)O`, the outcome was inactive.
In the case of `Brc1cc(Br)c(Oc2c(Br)cc(Br)c(Br)c2Br)cc1Br`, the call was inactive.
With `Brc1ccc(Oc2ccc(Br)cc2Br)cc1`, the outcome was inactive.
As for `CCc1cccc(CC)c1NC(=O)C(=O)O`, the call was inactive.
For `CC(C)(C)c1ccc(O)c(O)c1`, the compound was classed as inactive.
`O=C(F)C(F)(F)C(F)(F)C(F)(F)C(F)F`: the compound was called inactive.
On the same count and under the same terms, next, `NNC(=O)CCCCC(=O)NN`: “inactive”; `COCN(COC)c1nc(N(COC)COC)nc(N(COC)COC)n1`: “inactive”; `FC(F)(F)N1C(F)(F)C(F)(F)OC(F)(F)C1(F)F`: “inactive”.
For `Cc1cc(C(C)(C)C)c(O)c(C(C)(C)C)c1`, the concentration at half-maximal activity (AC50) is 94.7 µM (active) and the outcome was inactive.
As to `Cc1cc(Cc2cc(C)cc(C(C)(C)C)c2O)c(O)c(C(C)(C)C)c1`, the AC50 was 180 µM (active).
Turning to `Cc1ccc2ccc3ccc(C)cc3c2c1`, the compound was classed as inactive.
The same measure, in the same setting: next, `COc1cc(OC)nc(NC(=O)NS(=O)(=O)Nc2ccccc2C(=O)N(C)C)n1`: “inactive”.
For `O=C(CC(=O)C(F)(F)C(F)(F)C(F)(F)F)c1cccs1`, the compound was called inactive.
For `Cc1ccccc1OCC(=O)O`, the compound was classed as inactive.
For the compound `O=C(O)CCC(F)(F)C(F)(F)C(F)(F)C(F)(F)C(F)(F)C(F)(F)F`, the compound was called inactive.
`C=CC(F)(F)C(F)(F)C(F)(F)C(F)(F)F`: the compound was called inactive.
Turning to `Oc1c(Cl)cc(Cl)cc1Sc1cc(Cl)cc(Cl)c1O`, the result was inactive.
Same read-out and setting: the same measure for `O=C(Nc1ccc(Cl)c(Cl)c1)c1cc(Cl)cc(Cl)c1O`: “inactive”.
On the same count and under the same terms, the same measure for `OCC1CCC(CO)CC1` (stereo not drawn): “inactive”.
Take `C[N+](C)(CCCNS(=O)(=O)CCC(F)(F)C(F)(F)C(F)(F)C(F)(F)C(F)(F)C(F)(F)F)CC(=O)[O-]`: the result was inactive.

The values are drawn from PubChem BioAssay (EPA / NIEHS).
